This note sets out measurements from the supplement of paper PMC12024424.

Where a name gives a salt, the structure may show the parent alone.

This experiment deals with Staphylococcus aureus Sa2 (MRSA, cystic fibrosis isolate). The experiment is described as follows: growth reduction vs untreated control (viable cell count); higher = stronger antibacterial activity; extreme values may be limits of the assay. Particulars: 0.1 mM; 24 h. As for the experimental part: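 Single-dose screen of the MedChem Express Drug Repurposing Library (0.1 mM, 1% DMSO) against planktonic MRSA S. aureus Sa2 (CF isolate) in TSB in 96-well plates, 37 °C aerobic, 24 h. Assays were run in triplicate and repeated twice.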
The compound `CC(C)(C)Cn1c(N)nc2ccc(-c3[nH]c(C(C)(C)C)nc3-c3ccc(F)cc3)nc21` [Ralimetinib dimesylate] displayed a growth reduction of 97%. For `COc1ccc(NS(=O)(=O)c2c(F)c(F)c(F)c(F)c2F)cc1F` [Batabulin] the value was 98%; for `OCc1cc([C@@H](O)CNCCCCCCOCCOCc2c(Cl)cccc2Cl)ccc1O` [Vilanterol], 100%.

`C=C[C@@H]1C[C@]1(NC(=O)[C@@H]1C[C@@H]2CN1C(=O)[C@H](C(C)(C)C)NC(=O)O[C@@H]1C[C@H]1CCCCCc1nc3ccc(OC)cc3nc1O2)C(=O)NS(=O)(=O)C1CC1` [Grazoprevir] registered a growth reduction of 100%. For `CC(C)COc1ccc(CNC(=O)N(Cc2ccc(F)cc2)C2CCN(C)CC2)cc1` [Pimavanserin tartrate], the growth reduction turned out to be 100%.

For `CNC(=O)c1cc(Oc2ccc(NC(=O)Nc3ccc(Cl)c(C(F)(F)F)c3)c(F)c2)ccn1` [Regorafenib (Hydrochloride)], the growth reduction is 100%. For `Cc1ccc(Sc2ccccc2N2CCNCC2)c(C)c1` [Vortioxetine] the value was 100%; for `Clc1ccc(CSC(Cn2ccnc2)c2ccc(Cl)cc2Cl)cc1` (stereo not drawn) [Sulconazole (mononitrate)], 100%; for `CC(C)(C)CC(C)(C)c1ccc(OCCOCC[N+](C)(C)Cc2ccccc2)cc1` [Benzethonium chloride], 100%. For `CC(C)OC(=O)CCC/C=C\C[C@@H]1[C@@H](/C=C/[C@@H](O)COc2cccc(C(F)(F)F)c2)[C@H](O)C[C@@H]1O` [Travoprost] the value was 100%; for `C=C(C)[C@@H]1CC[C@]2(C(=O)O)CC[C@]3(C)[C@H](CC[C@@H]4[C@@]5(C)CC[C@H](OC(=O)CC(C)(C)C(=O)O)C(C)(C)[C@@H]5CC[C@]43C)[C@@H]12` [Bevirimat], 100%. For the compound `Cc1cc(C2CCCCC2)n(O)c(=O)c1` [Ciclopirox], the growth reduction worked out at 100%.

Compound `C[C@@H](OC[C@@]1(c2ccccc2)CC[C@]2(CCC(=O)N2)CN1)c1cc(C(F)(F)F)cc(C(F)(F)F)c1` [Rolapitant] displayed a growth reduction of 100%.

`CCCCCCNC(=O)n1cc(F)c(=O)[nH]c1=O` [Carmofur]: the growth reduction was determined as 100%. In the case of `COc1cccc2c1C(=O)c1c(O)c3c(c(O)c1C2=O)C[C@@](O)(C(=O)CO)C[C@@H]3O[C@H]1C[C@H](N)[C@@H](O)[C@H](C)O1` [Epirubicin (hydrochloride)], the growth reduction was determined as 100%. The figure for `CC1=C(C)C(=O)C(CCCCCCCCCC[P+](c2ccccc2)(c2ccccc2)c2ccccc2)=CC1=O` [Visomitin] is 100%; for `CC(C)c1c(C(=O)Nc2ccccc2)c(-c2ccccc2)c(-c2ccc(F)cc2)n1CC[C@@H](O)C[C@@H](O)CC(=O)O` [Atorvastatin (hemicalcium salt)] it is 98%. For `C=CC(=O)Nc1cc(Nc2nccc(-c3cn(C)c4ccccc34)n2)c(OC)cc1N(C)CCN(C)C` [Osimertinib mesylate] the value was 100%; for `CCc1cc(-c2noc(-c3cc(OC)nc(C4CCCC4)c3)n2)cc(C)c1OC[C@@H](O)CO` [Cenerimod], 100%.

As for `COC(=O)C1=C(C)NC(C)=C(C(=O)OC(C)C)C1c1cccc2nonc12` (stereo not drawn) [Isradipine], the growth reduction is 100%. For `Cc1cc(-c2nc(CN3CCNCC3)no2)cc2c1C(=O)N(Cc1ccc(OC(F)(F)F)cc1)C2` the value was 100%; for `C=Cc1cc(O)cc2nc(-c3ccc(O)c(F)c3)oc12` [Prinaberel], 100%; for `CC(=O)c1cc2c(o1)C(=O)c1ccccc1C2=O` [Napabucasin], 100%. Consider `CO[C@H](C(=O)[C@@H](O)[C@@H](C)O)[C@@H]1Cc2cc3cc(O[C@H]4C[C@@H](O[C@H]5C[C@@H](O)[C@H](O)[C@@H](C)O5)[C@H](O)[C@@H](C)O4)c(C)c(O)c3c(O)c2C(=O)[C@H]1O[C@H]1C[C@@H](O[C@H]2C[C@@H](O[C@H]3C[C@](C)(O)[C@H](O)[C@@H](C)O3)[C@@H](O)[C@@H](C)O2)[C@H](O)[C@@H](C)O1` [Plicamycin], for which the growth reduction was 100%.

Compound `O=C(O)CNC(=O)c1nc(Cl)c2ccccc2c1O` displayed a growth reduction of 100%. The figure for `CC(C)(C(=O)NCC(F)(F)C(F)(F)F)C(=O)N[C@@H]1C(=O)Nc2ccccc2-c2ccccc21` is 90%; for `CC(=O)Oc1cc(C)c(OC(C)=O)c2ccccc12` [Vitamin K4] it is 97%. For `O=c1[nH]cnc2c1cnn2[C@@H]1O[C@H](CO)[C@@H](O)[C@H]1O` [Allopurinol riboside] the value was 100%.
